Data taken from PubChem BioAssay AID720504 (National Center for Advancing Translational Sciences (NCATS), 2013).
Among all 360,000 compounds or so, about 10,000 (2.8%) were called active. Not shown: some 4% with an inconclusive outcome. Calls come from the whole dose curve; as a rule, active = well fitted inhibition curve with a large enough effect; inconclusive = small, poorly fitted or top-dose-only effect; inactive = flat fitted curve, though single readings scatter. The full list was thinned out, with actives kept by preference.

What follows are molecules tested against Serine/threonine-protein kinase PLK1 (Homo sapiens) (UniProt P53350) (assay: qHTS for Inhibitors of PLK1-PDB (polo-like kinase 1 - polo-box domain): Primary Screen). Settings: Plk1 PBD binding of FITC phosphopeptide, fluorescence polarization.
Serine/threonine-protein kinase PLK1 (Homo sapiens), sequence (P53350 whole entry, looked up, the tested form may be a part): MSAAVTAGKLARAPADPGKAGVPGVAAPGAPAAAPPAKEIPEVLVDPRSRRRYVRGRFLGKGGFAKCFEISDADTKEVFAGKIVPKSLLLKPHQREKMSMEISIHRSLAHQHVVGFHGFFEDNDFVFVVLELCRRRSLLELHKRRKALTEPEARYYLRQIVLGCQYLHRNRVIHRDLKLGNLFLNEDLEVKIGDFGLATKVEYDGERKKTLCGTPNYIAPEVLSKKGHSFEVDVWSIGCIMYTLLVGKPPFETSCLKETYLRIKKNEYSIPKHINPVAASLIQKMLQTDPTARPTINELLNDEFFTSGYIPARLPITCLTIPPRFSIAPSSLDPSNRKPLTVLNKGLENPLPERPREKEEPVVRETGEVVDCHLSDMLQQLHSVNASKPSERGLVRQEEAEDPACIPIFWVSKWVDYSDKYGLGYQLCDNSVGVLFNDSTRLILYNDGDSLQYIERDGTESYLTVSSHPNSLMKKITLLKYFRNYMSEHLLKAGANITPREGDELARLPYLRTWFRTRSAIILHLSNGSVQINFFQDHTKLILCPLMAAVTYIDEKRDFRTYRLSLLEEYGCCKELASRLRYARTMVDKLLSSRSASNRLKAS
% is set by controls: 0 for no effect and ±100 for the full control effect; potency is the fitted concentration of half-maximal effect.
Note: nearly all actives have a fitted effect of over 65% in size.
Throughout, for Max response, negative = inhibition: series mostly up to about 57 µM.

Max response, negative = inhibition, inactive:
COc1ccc(CNC(=O)c2ccc(-c3cccnc3)c3ccoc23)cc1OC -7.35%
CCNC(=O)C1(C)CCCN(Cc2noc(-c3ccccc3OC)n2)C1 (centres undefined) -4.99%
CC1(C(=O)NS(=O)(=O)c2cccc(F)c2)CCN1C(=O)Cc1cc(F)ccc1F (centres undefined) 1.7%
COc1cccc(NC(=O)CN(C)C(=O)c2cc(Cl)nc3ccccc23)c1 -14.4%
COc1ccc(CCN2CC(C(=O)OCC(=O)NCc3ccccc3Cl)CC2=O)cc1OC (centres undefined) -3.96%
S=C(NN=Cc1ccccn1)Nc1ccccn1 -6.29%
CC1CCN(c2nc3c(c(=O)[nH]c(=O)n3C)n2CCCc2ccccc2)CC1 -10.5%
CCCCCCCCN1C(=O)[C@H](CC(=O)NCc2cccc3ccccc23)C[C@@]2(C(=O)OC)CCCCC=C12 -2.64%
CC(=O)NC(c1ccccc1)c1nc(-c2cccc(C(C)C)c2)cs1 (centres undefined) 4.75%
Nc1ncnc2c1ncn2[C@@H]1O[C@H](CNC(=O)[C@H](N)Cc2cccnc2)[C@@H](O)[C@H]1O -2.93%
CCOC(=O)C1(CCOc2ccccc2)CCN(Cc2cc(OC)cc(OC)c2)CC1 -2.45%
CC(C)NC(=O)N1Cc2cc(C(=O)NCC(F)(F)F)nc(-c3cccc(-c4cc5ccccc5o4)c3)c2[C@@H]1CCO -2.2%
CCOC(=O)[C@]12CCCC=C1N(CCC1=CCCCC1)C(=O)[C@H](CC(=O)N1CCCCC1)C2 -0.904%
OCCC#Cc1ccc(N2C(c3ccsc3)=Cc3ccc(F)cc3C2c2c[nH]c3ccccc23)cc1 (centres undefined) -1.41%
Cc1cccc(N2C(=O)SC(N(CC(=O)O)c3cccc(C)c3)C2=O)c1 (centres undefined) -27.2%
C=CCOc1cccc(C2C(C(=O)c3ccc(C)o3)=C(O)C(=O)N2CCN2CCOCC2)c1 (centres undefined) -19.4%
COc1cc(/C=C2/C(=O)NN(c3ccc(F)cc3)C2=O)cc([N+](=O)[O-])c1O -17.7%
CCOC(=O)C1(CCOC)CCN(Cc2ccc(C(=O)OC)cc2)CC1 -4.26%
Cn1nnnc1NCc1ccc(Cl)c(Cl)c1 -14%
O=C(c1ccccc1F)N1CCN(S(=O)(=O)c2ccc(Br)cc2)CC1 -0.788%
O=C(CSCc1ccc([N+](=O)[O-])cc1)NCCSCc1ccccc1 -1.81%
CC1(c2cccc(N)c2)OCCO1 -12.9%
CC1(C)OC(=O)C2=C(C[C@@H](C3CC3)O[C@H]2c2ccc(Cl)cc2)O1 -2.8%
COc1cccc(/C=C(/CC(=O)Nc2ccc(N3CCOCC3)cc2)c2nc3ccccc3s2)c1 8.02%
CSc1ncccc1C(=O)N1CCCC(Nc2ccc(F)c(F)c2)C1 (centres undefined) -2.74%
CC1(C(=O)NS(=O)(=O)c2ccccc2Cl)CCN1C(=O)c1cccc(F)c1 (centres undefined) -14.1%
C[C@@H]1CN([C@@H](C)CO)C(=O)CCCn2nncc2CO[C@@H]1CN(C)S(=O)(=O)c1ccc(-c2ccccc2)cc1 -14.2%
Cn1c(Cn2nnc3ccccc32)nnc1SCC(=O)c1ccccc1F -9.05%
COCOc1cccc(CN2CCC(C)(Oc3ccc(SC)cc3)C2)c1 (centres undefined) -0.463%
Nc1nnc(SCC(=O)Nc2ccc3nc(SCC(=O)Nc4ccccc4)sc3c2)s1 2.76%
COc1ccc(NC(=O)C2Cc3c(-c4ccc(Cl)cc4)ccnc3O2)cc1 (centres undefined) 1.68%
COc1cccc(C(NC(C)=O)c2nc(-c3ccccc3OC)cs2)c1 (centres undefined) -10%
O=C(NCc1ccc(F)cc1)c1cc(C2CCCCN2C(=O)C2CCCCC2)on1 (centres undefined) 2.6%
Fc1cccc(Cc2c(-c3ccc(Cl)cc3)nc3ccc(Cl)cn23)c1 9.81%
NC(=O)C1(N2CCCCC2)CCN(C(=S)Nc2ccc(Cl)cc2)CC1 1.24%
CCOC(=O)c1cnc(SCC(=O)NCc2ccco2)nc1N -1.79%
Cc1cc(C)n(-c2nc(O)cc(=O)[nH]2)n1 -2.57%
O=C(NC(c1ccc(-c2ccccc2)cc1)c1cnccn1)C1CCN(CCOc2ccc(Cl)cc2Cl)CC1 (centres undefined) -2.44%
CCCC/S(C)=N/S(=O)(=O)c1ccc(C)cc1 (centres undefined) -5.69%
COc1ccc(C(=O)N2CCCN(C)CC2)c(OC)c1 1.15%
Cc1cc(C)nc(SCc2nnc(SCC(=O)Nc3ncc(C)s3)n2Cc2ccco2)n1 -1.22%
CCCCN1C(=O)C(CC(=O)NC(c2ccccc2)c2ccccc2)CC(C(=O)N2CCOCC2)=C1C (centres undefined) -4.16%
C[C@@H]1Cn2cnc(C(=O)Nc3ccc(CNC(=O)OC(C)(C)C)cc3)c2C(=O)N1 -11.4%
Cc1cccc(OCC(O)Cn2c(N3CCCCC3)nc3c2c(=O)[nH]c(=O)n3C)c1 (centres undefined) -3.66%
COc1cc(OC)cc(C2=Cc3ccccc3C(CC(=O)c3ccco3)N2c2ccc(-c3cnc(OC)nc3)cc2)c1 (centres undefined) -0.0299%
COc1ccc(-c2cc3nc(NCCOc4ccccc4)ccn3n2)cc1 -1.91%
CN1OC[C@@H]2CN(S(=O)(=O)c3cccc(C(F)(F)F)c3)[C@H](c3ccc(-c4cc5ccccc5o4)cc3)C[C@@H]21 -19.4%
COc1ccc(OC)c(S(=O)(=O)n2c([N+](=O)[O-])cnc2C)c1 -9.42%
O=C(C1CC(=O)N(C2CCCCC2)C1)N1CCN(c2ccccc2)CC1 (centres undefined) -15.5%
CCOC(=O)[C@]12CCCC=C1N(Cc1ccc3c(c1)OCO3)C(=O)[C@H](CC(=O)N1CCN(C(=O)c3ccco3)CC1)C2 -17.4%
CNS(=O)(=O)c1ccc2c(c1)[nH]c(=S)n2C -13.6%
O=C(NCCC1=CCCCC1)c1ccc(-n2cncn2)cc1 7.38%
Cc1ccc(N2CC(C(=O)Nc3ccc(S(=O)(=O)N4CCCC4)cc3)CC2=O)cc1C (centres undefined) -12.9%
Cc1ccc(CNC(=O)Cc2cn(C)c3ccccc23)cc1 -3.92%
Cc1ccc(NC(=O)Nc2ccccc2)c(Br)c1 -8.61%
O=S1(=O)CC(N2CCN(CCO)CC2)CN1Cc1cn(Cc2cccc(Cl)c2)nn1 (centres undefined) -6.24%
CCc1nnc(NC(=O)c2ccco2)s1 -6.68%
CC(C)Cn1cc(-c2cncc3nccn23)cn1 -13.4%
CCOC(=O)C1(C)NC(c2ccco2)C2C(=O)N(c3ccccc3)C(=O)C21 (centres undefined) -2.81%
CCc1ccc(OC2(C)CCN(CCOc3ccc(C)cc3)C2)cc1 (centres undefined) 0.495%
COc1ccc(C(=O)Nc2c(Cl)cc(Cl)cc2C(=O)N2CCC(C)CC2)cc1 -14.4%
CC1COc2ccccc2N1C(=O)c1ccc(F)cc1 (centres undefined) -6.97%
Cc1cccnc1C(NC(=O)C1CCN(Cc2ccc(Cl)c(Cl)c2)CC1)c1ccc(Cl)cc1 (centres undefined) -6.41%
CCOC(=O)CSc1nccc(N(C)C)c1C#N -3.55%
O=C(c1ccc(Oc2ccc(Cl)cc2)c([N+](=O)[O-])c1)N1CCCC1 -8.04%
CC(C)c1cccc(-c2csc(C(O)c3ccccc3)n2)c1 (centres undefined) -9.83%

Potency, active:
CCC(C)Sc1nc2c(c(=O)[nH]c(=O)n2C)n1CC(O)COc1cccc2ccccc12 (centres undefined) 18.9 µM
Cc1oc2c(F)c(F)c(F)c(F)c2c1S(=O)(=O)Nc1cccc(C(F)(F)F)c1 37.7 µM
COc1ccc(-c2cc(C(=O)N3CCN(Cc4ccc5c(c4)OCO5)CC3)on2)cc1OC 5.97 µM
CCc1ccccc1N(CC(=O)NCC1CCCO1)C(=O)CCC(=O)Nc1nccs1 (centres undefined) 21.2 µM
Fc1ccc(OCc2nn3c(Cn4nnc5ccccc54)nnc3s2)cc1 11.9 µM
CCOC(=O)c1sc(=NC(=O)/C=C/c2cccs2)n(C)c1C 26.7 µM
COc1ccc(C(=O)CSc2n[nH]c(N)n2)cc1 26.7 µM
S=c1[nH]nc(Nc2ccccc2)s1 23.8 µM
Cn1nnnc1-c1cc(Cl)cc(Cl)c1 26.7 µM
COC(=O)c1nc(NC(=O)c2ccc(C(C)(C)C)cc2)n[nH]1 3.77 µM
CC1(C)Cc2c(sc(NC(=O)C(=O)N3CCOCC3)c2C#N)CO1 9.47 µM
COC(=O)C1=C(N)Oc2cc(C)[nH]c(=O)c2C1c1ccc(Cl)cc1 (centres undefined) 23.8 µM
CCOc1ccc(OCC)c(NC(=O)CN(C)S(=O)(=O)c2cccc3nsnc23)c1 29.9 µM
Cc1ccc(S(=O)(=O)/N=S(\C)C(C)C)cc1 (centres undefined) 26.7 µM
COCc1c(N)c(C)nc(Cl)c1C#N 18.9 µM
Oc1ccc2ccc3cccc[n+]3c2c1 4.74 µM
COc1cccc2sc(N(CCCN(C)C)C(=O)CCS(=O)(=O)c3ccccc3)nc12 10.6 µM
COc1ccc(N2C(=O)CC(Sc3n[nH]c(-c4ccc(C)cc4)n3)C2=O)cc1 (centres undefined) 18.9 µM
